Results on 40 sequences are retold here after PMC5913336, “True equilibrium measurement of transcription factor-DNA binding affinities using automated polarization microscopy”.

One test deals with T1, Kni (Drosophila melanogaster, UniProt P10734 2-102).
T1 sequence: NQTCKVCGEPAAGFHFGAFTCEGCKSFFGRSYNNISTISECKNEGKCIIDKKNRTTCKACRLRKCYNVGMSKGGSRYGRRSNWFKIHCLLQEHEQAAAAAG
Briefly: FP; 33 mM phosphate pH 7.0, 90 mM NaCl, 0.01% Tween 20, 0.1 mM DTT, 0.5% agarose; room temperature. As to conditions: tags: N-GST (pGEX-6P-1, kept); dsDNA, one strand shown.
With CAAAACTAGCGCACT, the binding signal is 9.49 Kd / Kd of best base at the position.

For the sequence CAAAACTGGAGCACT, the binding signal is 1.5 Kd / Kd of best base at the position.

On to CAAAATTAGAGCACT, for which the binding signal was 1.05 Kd / Kd of best base at the position.

As for CAAAACTTGAGCACT, the binding signal was 25.5 Kd / Kd of best base at the position.

In the case of CAAAACTAGAGTACT, the binding signal is 5.23 Kd / Kd of best base at the position.

As to CAAAAATAGAGCACT, the binding signal was 2.52 Kd / Kd of best base at the position.

Take CAAAACTAGGGCACT: the binding signal was 2.34 Kd / Kd of best base at the position.

CAATACTAGAGCACT: the binding signal was 6.63 Kd / Kd of best base at the position.

As to CAAAACTAGACCACT, the binding signal was 3.9 Kd / Kd of best base at the position.

Take CAAAACTAGAGCACC: the binding signal was 2.3 Kd / Kd of best base at the position.

The next test has as its target T2, Cad (Drosophila melanogaster, UniProt P09085 273-344).
T2 sequence: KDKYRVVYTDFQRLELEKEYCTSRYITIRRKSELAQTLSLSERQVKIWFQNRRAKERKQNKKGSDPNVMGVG
Briefly: FP; 20 mM Tris-acetate pH 7.0, 50 "nM" NaCl as printed (probably mM), 0.01% Tween 20, 0.1 mM DTT; conventional titration. Particulars: tags: N-GST (pGEX-6P-1, kept); dsDNA, one strand shown.
Turning to CACTTCTTATA, the binding signal was 16.8 Kd / Kd of best base at the position.

As for CACTGTTTATA, the binding signal was 3.1 Kd / Kd of best base at the position.

As to CACTTTCTATA, the binding signal was 37.9 Kd / Kd of best base at the position.

For CACTTTTTATC, the binding signal was 13.5 Kd / Kd of best base at the position.

Turning to CAATTTTTATA, the binding signal is 2 Kd / Kd of best base at the position.

As to CATTTTTTATA, the binding signal is 6.67 Kd / Kd of best base at the position.

On to CACTTTTTGTA, for which the binding signal was 29 Kd / Kd of best base at the position.

Consider CACTTTTTAGA, for which the binding signal is 16 Kd / Kd of best base at the position.

Consider CACTCTTTATA, for which the binding signal is 7.2 Kd / Kd of best base at the position.

Turning to CACTTTTTATA, the Kd (commonly the constant that tells how readily two partners part at equilibrium) was approximately 50 pM.

For GACTTTTTATA, the binding signal is 1.8 Kd / Kd of best base at the position.

CACTTTTTAAA: the binding signal was 13.6 Kd / Kd of best base at the position.

As to CACTTGTTATA, the binding signal was 16.7 Kd / Kd of best base at the position.

CACCTTTTATA: the binding signal was 1.7 Kd / Kd of best base at the position.

Turning to CACTTTTCATA, the binding signal was 17.6 Kd / Kd of best base at the position.

As for CACTTTTAATA, the binding signal is 4.1 Kd / Kd of best base at the position.

For the sequence CACTTTTTTTA, the binding signal is 181 Kd / Kd of best base at the position.

For CTCTTTTTATA, the binding signal was 4.6 Kd / Kd of best base at the position.

Regarding CACTTTTGATA, the binding signal was 50.5 Kd / Kd of best base at the position.

With CACTTTTTATT, the binding signal was 5.4 Kd / Kd of best base at the position.

On to CACTTTATATA, for which the binding signal was 3 Kd / Kd of best base at the position.

Take CACTATTTATA: the binding signal is 2.8 Kd / Kd of best base at the position.

For the sequence TACTTTTTATA, the binding signal was 1.3 Kd / Kd of best base at the position.

Turning to CACTTTTTCTA, the binding signal is 287 Kd / Kd of best base at the position.

Consider CACGTTTTATA, for which the binding signal is 5.5 Kd / Kd of best base at the position.

Consider CCCTTTTTATA, for which the binding signal was 1 Kd / Kd of best base at the position.

In the case of CACTTTTTATG, the binding signal is 2.2 Kd / Kd of best base at the position.

On to CAGTTTTTATA, for which the binding signal was 1.11 Kd / Kd of best base at the position.

Regarding CACTTTGTATA, the binding signal is 27.9 Kd / Kd of best base at the position.

As for CACTTTTTACA, the binding signal is 1.6 Kd / Kd of best base at the position.
